An excerpt weighted towards active compounds, which were near 3.7% of everything screened.
TIM10 inh = growth inhibitors of TIM10 yeast strain; S. cerevisiae TIM10 strain growth, BacTiter-Glo luminescence, 24 h; inhibition, % at 10 µM; 330,000 compounds, 1.4% hits;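 active = inhibition of 40% or more at the single tested concentration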;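 note: wild-type TIM10 isogenic control strain grown at permissive 25 °C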
NLRP3 yeast inh = blocks the NALP3 inflammasome reconstituted in yeast; Yeast reconstituted NLRP3/ASC/caspase-1, beta-gal luminescence, 24 h; inhibition, % at 10 µM; 330,000 compounds, 0.39% hits; AID 2825;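 active = inhibition of 50% or more; inactive = inhibition below 50%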
tim23-1 inh = inhibits growth of tim23-1 mutant yeast; inhibition, % at 20 µM; 330,000 compounds, 1.3% hits; S. cerevisiae tim23-1 growth, BacTiter-Glo luminescence, 24 h;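 active = growth inhibition of the mutant yeast at or above 50%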;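 note: temperature-sensitive mutant grown at 25 °C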
PfHsp90 set2 = reduces growth (ATP signal) of yeast expressing P. falciparum Hsp90; S. cerevisiae expressing PfHsp90, BacTiter-Glo ATP, 48 h; yeast lacking PDR1 and PDR3 efflux regulators; inhibition, % at 9.4 µM; 310,000 compounds, 0.32% hits;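 active = every replicate shows inhibition above about 80%, whatever the replicate mean, limit read from the data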
tim10-1 inh = tim10-1 yeast growth inhibition; S. cerevisiae tim10-1 ts strain growth, BacTiter-Glo, 24 h; inhibition, % at 20 µM; 330,000 compounds, 2.2% hits;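 active = inhibition of at least 40%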;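 note: mutant grown at 25 °C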
tim10-1 conf = tim10-1 yeast growth inhibition, confirmed | shares compounds with tim10-1 inh | S. cerevisiae tim10-1 ts strain growth, BacTiter-Glo, 24 h | inhibition, % at 20 µM | 7,400 compounds, 56% hits | AID 463213;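 active = inhibition of yeast growth at or above a set limit in either of two repeat tests at 20 µM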;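 note: tim10-1 mutant grown at permissive 25 °C to find synthetic lethal compounds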
Each line names hits and unclear results; the compound was inactive in the other large screens (follow-up assays come after a bar, where shown).

C/C(CC(=O)Nc1cc(Cl)ccc1Cl)=N\NC(=O)c1ccccc1Br	none
COc1ccc(N(CC(=O)Nc2cccc(C(C)=O)c2)S(=O)(=O)c2ccc(NC(C)=O)cc2)cc1	none
S=c1nc(C2CCCCC2)n(-c2ccccc2)[nH]1	tim10-1 inh 44 | tim10-1 conf inactive
COCCNC(=S)N1CCN(c2nc(-c3ccccc3)cs2)CC1	tim10-1 inh 41 | tim10-1 conf 32
O=C(NC(=S)Nc1ccccc1N1CCCC1)c1ccc([N+](=O)[O-])cc1	tim10-1 inh 57 | tim10-1 conf 42
N#Cc1nc(-c2cccs2)oc1NCc1ccccc1	none (no result: PfHsp90 set2)
O=C(c1ccc(Cn2cc(Cl)cn2)cc1)N1CCN(c2ccccc2)CC1	none
CCOC(=O)c1cnc(-n2nc(C)cc2C)nc1NNc1ncc(-c2ccccc2)cn1	tim10-1 inh 54 (no result: PfHsp90 set2) | tim10-1 conf inactive
CC(=O)c1ccc(N2CCN(C(=O)c3cc4c(s3)CCCC4)CC2)cc1	tim10-1 inh 47 | tim10-1 conf inactive
COc1ccc(Cl)cc1NC(=O)CN(C)C(=O)CCSc1ccc(C)cc1	none
S=C(NCCC(c1ccccc1)c1ccccc1)Nc1cccc(Cl)c1	tim10-1 inh 40.1 | tim10-1 conf inactive
COc1ccc(C/C(C)=N/NC(=S)Nc2ccc(C(C)C)cc2)cc1	tim10-1 inh 40.3 | tim10-1 conf inactive
CCCS(=O)(=O)N1CCN(Cc2c[nH]c3ccccc23)CC1	none
CC(C)(C)NC(=S)N/N=C/c1cc(Br)c(O)c(Br)c1	none
O=C(CCc1nnc2n(Cc3ccc(Cl)cc3)c(=O)c3ccccc3n12)N1CCN(c2ccccn2)CC1	tim10-1 inh 44 | tim10-1 conf inactive
O=[N+]([O-])c1ccc(Sc2cccc3cccnc23)c([N+](=O)[O-])c1	tim10-1 inh 56 | tim10-1 conf 57
O=C(NCc1ccccc1Cl)c1ccc(S(=O)(=O)NCc2ccco2)cc1	none
CCOc1ccc(OCCC(=O)OCC(=O)Nc2cc(OCC)c(N3CCOCC3)cc2OCC)cc1	tim10-1 inh 45.7 | tim10-1 conf inactive
CC(C)(C)c1ccccc1OCC(=O)NCCC(=O)O	none
CCn1c(-c2csc3c2CCC(C)C3)n[nH]c1=S (stereo not given)	tim10-1 inh 48 | tim10-1 conf inactive
O=C(c1ccc(-c2ccccc2)cc1)N1CCN(c2ncccn2)CC1	tim10-1 inh 43.1 | tim10-1 conf inactive
CC(C)C(=O)N1CCC2(CC1)Oc1ccc(Cl)cc1C(=O)C21CC(c2ccccc2)=NO1 (stereo not given)	tim10-1 inh 53 (no result: PfHsp90 set2) | tim10-1 conf inactive
O=C(Nc1ccc(F)cc1)C1CCC(N2C(=O)c3ccccc3C2=O)CC1 (stereo not given)	none (no result: PfHsp90 set2)
Cc1ccc(Nc2nnc(C3C(=O)N(C)C4(C)CC3c3cc(Br)ccc3O4)s2)cc1 (stereo not given)	tim10-1 inh 45 | tim10-1 conf inactive
CC(C)C(=O)Nc1nnc(SCC(=O)NCc2cccs2)s1	none
CCCCn1c(=N)c(S(=O)(=O)c2ccc(Br)cc2)cc2c(=O)n3cccc(C)c3nc21	tim10-1 inh 44 | tim10-1 conf inactive
COC(=O)C1CC(=O)c2ccsc2C1 (stereo not given)	none
N/C(=N\OC(=O)c1ccc2ccccc2c1)c1ccc(Br)cc1	none
COc1ccc(-c2cc(C(F)F)n3ncc(C(=O)N4CCc5ccccc5C4)c3n2)cc1	tim10-1 inh 41 | tim10-1 conf inactive
CCC(=O)N1CCc2cc(Br)cc(S(=O)(=O)CCC(=O)N(CC)CC)c21	none
CCc1ccc(OCC2c3cc(OC)c(OC)cc3CCN2C(=S)NC)cc1 (stereo not given)	tim10-1 inh 48.3 | tim10-1 conf inactive
CCOc1ccc(S(=O)(=O)N2CCCC(C(=O)NCc3ccccc3)C2)cc1 (stereo not given)	none
Cc1cccc(C)c1NC(=O)c1cc(-c2ccccn2)nc2ccccc12	tim10-1 inh 40.8 | tim10-1 conf inactive
COc1ccc(NC(=O)C23CC4CC(C2)CC(c2ccc(C)cc2)(C4)C3)cc1	none
NC(=O)CSc1nnnn1-c1cccc(Cl)c1	none
COc1ccc(C(=O)O/N=C(\N)c2ccccc2)cc1OC	tim10-1 inh 51 | tim10-1 conf 53
O=C(/C=C/c1c(Cl)nc2ccccn12)N1CCN(c2ccccc2F)CC1	tim10-1 inh 45.5 | tim10-1 conf 36.2
Oc1ccccc1/C=N/n1c(COc2ccccc2)n[nH]c1=S	none
O=C(Nc1nnc(-c2ccccn2)o1)c1ccc(Br)cc1	tim10-1 inh 46.1 | tim10-1 conf inactive
O=P(OC1CCCCC1)(OC1CCCCC1)C(O)c1c(Cl)cccc1Cl (stereo not given)	tim10-1 inh 43 | tim10-1 conf inactive
O=[N+]([O-])c1ccc(C2CC(c3ccccc3)=Nc3ccccc3S2)cc1 (stereo not given)	tim10-1 inh 43 | tim10-1 conf inactive
Cc1cc(C)cc(C(=O)O/N=C(\N)c2ccc(Br)cc2)c1	tim10-1 inh 40 | tim10-1 conf 31
O=C(c1ccc(-n2cnnn2)cc1)N(C1CCCCC1)C1CCCCC1	none
C=CCn1nc([N+](=O)[O-])nc1Sc1cccc2cccnc12	tim10-1 inh 52 | tim10-1 conf 37
COc1ccccc1N1CCN(CC(=O)Nc2ccc(Cl)c(C(F)(F)F)c2)CC1	tim10-1 inh 41.5 | tim10-1 conf 29.2
O=c1[nH][nH]c(-c2ccccc2O)c1C(C[N+](=O)[O-])c1ccccc1 (stereo not given)	tim10-1 inh 45 | tim10-1 conf inactive

Screening results (PubChem)
